Results: PubChem BioAssay (NCI)
The panel holds about 83,000 compounds, 20% with a hit somewhere; the sample as a whole holds those more often.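 Percent growth is the endpoint: 0 to 100 indicates growth inhibition (40 means 60% inhibition), 0 means no net growth, and negative values indicate cell death.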 The source made the active and inactive calls.

system: TK-10 renal; test: NCI-60 one-dose screen, 48 h (100 = growth as untreated, 0 = no growth, -100 = all killed); conditions: 10 µM
Procedure: Growth inhibition of the TK-10 human tumor cell line is measured as a screen for anti-cancer activity. Cells are grown in 96 well plates and exposed to the test compound for 48 hours. Compounds are tested at a single concentration, which is 10^-5 M for most compounds. The reported endpoint is percent growth (GI% or GIPRCNT), where numbers from 0 - 100% represent growth inhibition, and numbers from -100% - 0 represent cell death. For example, a value of 40 represents 60% growth inhibition. A value of 0 means no net growth occurred over the course of the experiment. A value of -40 indicates 40% of cells at the beginning of the experiment died by the end of the experiment. A value of -100 means all cells are dead at the end of the experiment.
NCI-60 Human Tumor Cell Lines Screen was performed using the standard one-dose NCI protocol, which is described in more detail at https://dtp.cancer.gov/discovery_development/nci-60/default.htm.
Compounds with GIPRCNT values below 10 were considered active. Activity score was based on GIPRCNT using the following formula: […]
Score is 0 for GIPRCNT values of 100 or above, 50 for GIPRCNT values of 0, and 100 for GIPRCNT values of -100.

Q: With `CCN(CC)CC(O)Cc1ccc(OC)cc1` (stereo not given) as the compound, how does the growth read?
A: 96.5% (inactive)

Q: Which growth does the source give for `O=C(Nc1ccc(OS(=O)(=O)Cc2ccccc2)cc1)C12CC3CC(CC(C3)C1)C2` here?
A: 112% (inactive)

Q: `COc1ccc(N2CCN(c3nc(-c4ccccc4)c(C#N)c(=O)[nH]3)CC2)cc1` was tested. Which growth did it give?
A: 115% (inactive)

Q: `O=C(OCc1ncc(-c2ccc(C(F)(F)F)cc2)c(NC2CCCCCC2)n1)c1c(F)c(F)c(F)c(F)c1F` was tested. Which growth did it give?
A: 63.2% (inactive)

Q: Which growth does the source give for `CCCCCc1cc[n+](CC(=O)c2ccc(Cl)cc2)cc1` here?
A: 98.4% (inactive)

Q: How did the growth turn out when `Cc1ccccc1C1=N[C@@H](Cc2ccccc2)C(=O)c2c(nc3ccccn23)N1` was run?
A: 138% (inactive)

Q: With `COc1ccc(/C=C2\SC(=S)N(CCCN3CCOCC3)C2=O)c(OC)c1` as the compound, how does the growth read?
A: 104% (inactive)

Q: How did the growth turn out when `C[C@@H]1N=C(c2ccc(Br)cc2)Nc2nc3ccccn3c2C1=O` was run?
A: 110% (inactive)

Q: Which growth does the source give for `CC1(C)CCc2cc(-c3ccn(S(=O)(=O)c4ccc(Cl)cc4)n3)ccc2O1` here?
A: 77% (inactive)

Q: With `COc1cc(C2CC(=O)Nc3c2c(C)nn3-c2nc3ccccc3[nH]2)cc(OC)c1O` (stereo not given) as the compound, how does the growth read?
A: 37.2% (inactive)

Q: For `CCCCCCCCCCCCCCCC(=O)N1CCN(C)CC1`, which growth is on record?
A: 73.8% (inactive)

Q: Which growth does the source give for `CC(C)C[C@H](NC(=O)CCn1ccc2ccccc2c1=O)B(O)O` here?
A: 12.8% (inactive)

Q: Which growth does the source give for `COc1ccc(-c2[nH]ncc2-c2cc(OC)c(OC)c(OC)c2)cc1` here?
A: 44.7% (inactive)

Q: `CCN(CC)CCn1c(=N)n(CC(O)c2ccc(Cl)c(Cl)c2)c2ccccc21` (stereo not given) was tested. Which growth did it give?
A: 87.1% (inactive)

Q: Which growth does the source give for `COc1ccc2nc(NC(=O)Nc3c(F)cccc3F)sc2c1` here?
A: 84.8% (inactive)

Q: `CC(Oc1ccc(Cl)cc1)c1ccccc1` (stereo not given) was tested. Which growth did it give?
A: 106% (inactive)

Q: How did the growth turn out when `O=S(=O)(NC1c2ccccc2Oc2ccccc21)c1cc(Cl)ccc1Cl` was run?
A: 95.6% (inactive)

Q: How did the growth turn out when `COc1cc(-c2nc3ccccc3[nH]2)ccc1OCc1nnc(-c2ccc(Br)cc2)o1` was run?
A: 130% (inactive)

Q: For `O=[N+]([O-])c1cc2ncccc2c2ncccc12`, which growth is on record?
A: 106% (inactive)

Q: How did the growth turn out when `O=C(NCc1cn(Cc2cccc(Oc3ccccc3)c2)nn1)c1cccnc1Nc1ccccc1` was run?
A: 85.2% (inactive)

Q: With `Cn1cnc([N+](=O)[O-])c1Sc1nnc(-c2ccccc2)c(-c2ccccc2)n1` as the compound, how does the growth read?
A: 48.1% (inactive)

Q: How did the growth turn out when `Cc1ccc(-c2cc(-c3cccc(Nc4ccnc5cc(Cl)ccc45)c3)nc3nc(N)[nH]c(=O)c23)cc1` was run?
A: 112% (inactive)

Q: Which growth does the source give for `COc1ccc(NC(=O)CCn2cnc3c(cc(-c4ccccc4)n3-c3ccccc3)c2=O)cc1` here?
A: 105% (inactive)

Q: How did the growth turn out when `CCCCCCCCCCCCCCCCCBr` was run?
A: 108% (inactive)

Q: How did the growth turn out when `O=C(NNc1nc(N2CCCC2)nc(N2CCCC2)n1)c1ccccc1` was run?
A: 114% (inactive)

Q: Which growth does the source give for `CC(C)c1[nH]nc2c(NCc3ccc(-c4ccccn4)cc3)nc(SCCN)nc12` here?
A: -2.72% (active)

Q: `O=C1/C(=C/c2cccs2)CCC/C1=C\c1cccs1` was tested. Which growth did it give?
A: 78.2% (inactive)

Q: How did the growth turn out when `Cc1cc(C#Cc2ccccc2)ccc1-n1c(/C=C/c2cc(O)ccc2O)nc2ccccc2c1=O` was run?
A: 29.7% (inactive)

Q: Which growth does the source give for `O=C(O)c1ccccc1C(=O)c1cccc2c(F)cccc12` here?
A: 110% (inactive)

Q: `Fc1cc(-c2ncc(-c3cc(F)c(F)c(F)c3)c(NC3CCCCCC3)n2)cc(F)c1F` was tested. Which growth did it give?
A: 152% (inactive)

Q: For `O=C1NN(c2ccccc2)C(c2cccnc2)=N/C1=C\c1cccnc1`, which growth is on record?
A: 110% (inactive)

Q: For `COc1cccc(C(=O)NNc2nc(N3CCOCC3)nc(N3CCN(C(c4ccccc4)c4ccccc4)CC3)n2)c1`, which growth is on record?
A: 86.7% (inactive)

Q: With `CC(C)OP(=O)(O)c1ncc(-c2ccc(C(F)(F)F)cc2)c(NC2CCCCCC2)n1` as the compound, how does the growth read?
A: 67% (inactive)

Q: How did the growth turn out when `CC(=O)OC1Oc2ccccc2-c2oc(=O)c(-c3ccc(F)cc3)cc21` (stereo not given) was run?
A: 92.9% (inactive)

Q: Which growth does the source give for `C[C@@H]1C(=O)N(C[C@H](Cc2ccccc2)NC(=O)OCc2ccccc2)[C@]1(Cc1ccccc1)C(=O)OCc1ccccc1` here?
A: 29.1% (inactive)

Q: For `COCc1cc2c(cc1Br)OCO2`, which growth is on record?
A: 95.7% (inactive)

Q: With `COc1cc(-c2cc(/C=C/C(C)=O)[nH]n2)cc(OC)c1OC` as the compound, how does the growth read?
A: 73.8% (inactive)

Q: With `CCOC(=O)c1sc(Nc2ncccn2)nc1-c1ccccn1` as the compound, how does the growth read?
A: 102% (inactive)

Q: `CCCCN(CCCC)c1ccc(C(=NC(C)CCCN(CC)CC)c2ccc(N(C)C)cc2)cc1` (stereo not given) was tested. Which growth did it give?
A: -8.82% (active)

Q: How did the growth turn out when `O=S(=O)(NCl)c1ccccc1` was run?
A: 96.2% (inactive)
